In the library only some 6.8% were active in any assay of this set; here they are far more common.
Spn MK inh – blocks S. pneumoniae mevalonate kinase; purified MK, PK/LDH-coupled NADH absorbance 340 nm; inhibition, % at 10 µM; actives 0.48% (n = 65,000);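 active means ranked among the strongest by inhibition in the single 10 µM screen, a fixed top-ranked set picked for dose follow-up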
Spn DPM-DC inh – inhibitors of Streptococcus pneumoniae diphosphomevalonate decarboxylase. purified DPM-DC, PK/LDH coupled NADH fluorescence. calls only at 10 µM. actives 0.49% (n = 65,000). AID 556;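 active means the 320 compounds with the highest percent inhibition in the single-dose primary screen, excluding strongly autofluorescent ones, cut at about 32% in these data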;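 further: kinetic rate of NADH fluorescence loss reporting ADP formed by the decarboxylase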
Spn PMK inh – blocks S. pneumoniae phosphomevalonate kinase; actives 0.49% (n = 65,000); purified PMK, PK/LDH-coupled NADH absorbance 340 nm; inhibition, % at 10 µM;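 active means top-ranked compounds by inhibition in the single 10 µM screen, taking a fixed number of the strongest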;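 further: 0% = full reaction with DMSO carrier and 100% = background rate without enzyme reaction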
Abs 340nm – compound absorbs light at 340 nm | compound absorbance at 340 nm, fold over control | fold change at 10 µM | 65,000 tested, under 10 active;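 active means at 10 µM dose, initial 340 nm absorbance at least 2 fold that of control wells; inactive means change under 2 fold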;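 further: initial absorbance extrapolated from kinetic A340 decline of NADH oxidation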
Fluor 339 460 – intrinsic fluorescence of library compounds, ex339/em460 – biochemical, MLSMR library, data from DPM-DC assay, artefact control, profiling panel; compound autofluorescence, ex339/em460 nm, NADH buffer; active compounds read high; 1 = no-compound wells, NADH background; fluorescence fold increase at 10 µM; actives 5.5% (n = 65,000);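 active means at 10 µM, mean starting fluorescence two-fold or more over control wells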;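 further: signal is the first read of a kinetic run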
NADH enzymes – inhibition of NAD/NADH coupling enzymes, library profiling. actives 0.02% (n = 65,000). IC50, µM (titrated, usually from 10 µM), without a hit: at the highest dose inhibition. coupled PK/LDH NADH assays, four targets;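 active means single-dose screening hits from any of four coupled enzyme assays that gave an IC50 when retested across doses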;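 further: the DPM-DC format reads NADH fluorescence rather than 340 nm absorbance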
Active calls of the source: *; i = inactive; nt = no result given; + = active, no number.

SMILES	Spn MK inh	Spn DPM-DC inh	Spn PMK inh	Abs 340nm	Fluor 339 460	NADH enzymes
CCOc1ccc(CNC(=O)C2CCN(S(=O)(=O)N3CCCC3)CC2)cc1OC	0.0	i	26.0*	1.02	1.06	9.0%
N#CC(c1nc2ccccc2nc1N1CCCC1)S(=O)(=O)c1ccccc1 (configuration not stated)	12.0	nt	5.0	1.06	2.26*	9.0%
COc1ccc(NC(=O)CC2Oc3ccc(C)cc3NC2=O)cc1 (configuration not stated)	8.0	i	5.0	1.02	1.1	4.0%
CCOc1ccc(C(=O)NCCCN(CC)CC)cc1	8.0	i	0.0	1.02	1.09	3.0%
CCCn1c(SCc2cc(=O)oc3ccc4ccccc4c23)n[nH]c1=O	0.0	nt	17.0	1.09	2.07*	9.0%
Cc1cccc(OCCCc2c(C)n[nH]c2C)c1	11.0	i	26.0*	1	1.06	4.0%
CC(C)c1cc(N2CCN(C(=O)c3ccco3)CC2)n2c(nc3ccccc32)c1C#N	5.0	nt	13.0	1.08	2.14*	9.0%
CCCn1c(CCC(=O)O)ccc1-c1cccs1	9.0	nt	3.0	1	0.33	6.0%
Oc1ccc(-c2nnc(SCC3CCCCC3)o2)cc1	1.0	i	9.0	0.99	1.08	3.0%
CCc1c(C)c(C#N)c2nc3ccccc3n2c1-n1nc(C)cc1C	0.0	i	5.0	1.04	1.24	2.0%
COC(=O)c1c(C#N)c(N)nc2c1CCC2	11.0	nt	3.0	1	2.97*	3.0%
CN1CCN(c2c(F)cc3c(=O)c(C(=O)O)cn4c3c2SCC4)CC1	3.0	nt	1.0	1.09	3.78*	2.0%
CCOC(=O)Nc1nnc(-c2ccccc2OC)s1	6.0	nt	12.0	1.02	2.77*	2.0%
O=C(CCCc1nc2ccccc2s1)N1CCN(S(=O)(=O)c2cccs2)CC1	2.0	i	0.0	1.03	1.13	1.0%
CN1CCN(C(=O)c2cnn3c(C(F)(F)F)cc(-c4ccc5c(c4)OCO5)nc23)CC1	6.0	i	14.0	1.09	1.06	8.0%
CCN(CC)c1ccc(C2C(C(=O)OCCOC)=C(C)NC3=C2C(=O)CCC3)cc1 (configuration not stated)	13.0	i	3.0	1.1	1.37	7.0%
COc1ccc(Cc2noc(-c3ccc(C)cc3)n2)cc1	0.0	i	0.0	1.05	1.06	1.0%
O=c1[nH]c(-c2cccnc2)nc2ccccc12	0.0	i	3.0	1.03	1.07	1.0%
O=C1c2ccccc2C(=O)N1Cc1nn2c(-c3ccc(Cl)cc3)nnc2s1	12.0	i	11.0	1.03	1.11	8.0%
Cn1c(=N)c(S(=O)(=O)c2ccc(F)cc2)cc2c(=O)n3ccccc3nc21	10.0	nt	15.0	1.02	3.35*	13.0%
CC1(C)CC(=O)C2=C(C1)Nc1ccccc1NC2c1ccccn1 (configuration not stated)	6.0	i	16.0	1.21	0.99	8.0%
COc1ccc(NC(=O)NCCCN2CCCC2=O)cc1	11.0	i	19.0	0.99	1.07	12.0%
CCOc1ccc2nc(NCCNC(=O)C3CC3)c(C)cc2c1	7.0	nt	7.0	1.02	3.76*	7.0%
COc1cc(OC)cc(-c2cc3nc4c(c(N5CCN(c6ncccn6)CC5)n3n2)CCCC4)c1	8.0	i	11.0	1	3.75*	6.0%
Cc1ccc(NC(=O)c2oc3ccc(S(=O)(=O)N4CCOCC4)cc3c2C)cc1C	4.0	nt	11.0	1.05	3.12*	5.0%
SMILES	Spn MK inh	Spn DPM-DC inh	Spn PMK inh	Abs 340nm	Fluor 339 460	NADH enzymes
COCCNC(=O)C(c1ccc(C)o1)N(C(=O)c1snc(C(N)=O)c1N)c1cc(C)cc(C)c1 (configuration not stated)	10.0	i	14.0	1.04	2.15*	12.0%
CC(NC(=O)C1CC2CCCC(C1)C2=O)c1ccccc1 (configuration not stated)	0.0	i	9.0	1.04	1.12	3.0%
Cc1cc(=O)oc2cc3c(cc12)OCCN3	4.0	nt	11.0	1.12	2.08*	8.0%
CC1CN(C(=O)Cc2ccc(-c3ccccc3)cc2)CC(C)O1 (configuration not stated)	0.0	i	0.0	1.03	1.07	0.0%
Cc1ccc(C)c(S(=O)(=O)C(C#N)c2nc3ccccc3nc2N2CCCC2)c1 (configuration not stated)	5.0	nt	0.0	1.04	3.37*	3.0%
O=C(NCC(c1cccs1)N1CCOCC1)c1cc2ccccc2o1 (configuration not stated)	10.0	i	0.0	1.11	1.14	3.0%
CNC(=O)c1ccc(-c2sc3nc(N4CCOCC4)c4c(c3c2N)CCCC4)o1	12.0	nt	9.0	1.15	2.2*	11.0%
N#CCCN(Cc1cccnc1)C(=O)Nc1cccc(Cl)c1	4.0	i	11.0	1	1.11	5.0%
COC(=O)Nc1nnc(-c2ccccc2Cl)s1	5.0	i	7.0	1.01	2.92*	7.0%
C=CCc1c(C)c(C#N)c2nc3ccccc3n2c1N1CCN(C)CC1	6.0	i	4.0	1.04	1.13	7.0%
COc1ccc(C(=O)Nc2ccc(-c3ccc(C)o3)cc2)cc1S(=O)(=O)N1CCOCC1	5.0	i	8.0	1	1.15	4.0%
CCOC(=O)N1CCN(C(=O)Cn2nc(-c3ccc(Cl)cc3)ccc2=O)CC1	0.0	i	25.0*	1	1.15	8.0%
Cc1ccc(-c2nc3cc(NC(=O)C(C)C)ccc3o2)cc1	5.0	nt	1.0	1.08	2.46*	2.0%
COc1ccc(-c2oc3ncn4nc(COc5ccccc5)nc4c3c2-c2ccc(OC)cc2)cc1	6.0	nt	6.0	1.11	2.42*	6.0%
CCOC(=O)Oc1ccc2oc(=O)cc(C)c2c1	9.0	i	2.0	1.04	1.1	4.0%
CCCCc1nc(NCCN2CCOCC2)c(C#N)c2c1COC(C)(C)C2	11.0	i	2.0	1.01	1.17	3.0%
COc1cc(CN2CCC(C(=O)NC3CCCC3)CC2)ccc1O	5.0	nt	7.0	1	2.04*	3.0%
C=CCn1c(SCc2nc(N)nc(N3CCCCC3)n2)nnc1-c1ccco1	6.0	i	14.0	1.01	1.06	7.0%
c1ccc(-c2cc3c(ccc4nonc43)nn2)cc1	0.0	i	0.0	1.07	1.09	0.0%
O=C(CSc1nnnn1Cc1ccccc1)NCCc1ccccc1	10.0	+	4.0	1.01	1.04	22.0%
COC(=O)c1cc(NCc2ccccc2F)ccc1N1CCOCC1	12.0	i	17.0	0.99	1.82	13.0%
Cn1c(C(=O)NCc2ccccn2)cc2c(=O)n3ccccc3nc21	3.0	nt	9.0	1.09	4.93*	6.0%
OCCN(Cc1ccccc1)Cc1ccccc1F	48.0*	i	7.0	1.05	1.08	19.0%
O=C(Cc1cn2ccsc2n1)OCc1nc2ccccc2s1	1.0	i	25.0*	1.01	1.02	9.0%
Cc1cc2nc(NC3=NCN(Cc4cccnc4)CN3)nc(C)c2cc1C	7.0	i	9.0	1.03	1.1	5.0%
